In PubChem BioAssay (NCI) one finds growth inhibition data, which are given here for 21 compounds.

Assay [1] in a line: NCI Yeast Anticancer Drug Screen. Data for the rad50 strain (AID 155).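 Further: 0% = growth of vehicle-only cultures of the same strain.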 The following applies: S. cerevisiae rad50 strain growth inhibition; at 50.0 µM; stronger effect = higher value. A digest of the protocol: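 Relative growth inhibition (compound vs vehicle) was measured in yeast with a defined repair-gene alteration.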
Assay [2] is described as follows: NCI Yeast Anticancer Drug Screen. Data for the mec2-1 strain (AID 157). The following applies: S. cerevisiae mec2-1 strain, at 50.0 µM, stronger effect = higher value. Summed up: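 Using mec2-1 yeast: add compound, measure growth, express inhibition versus vehicle-treated cultures.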
Assay [3] is described as follows: NCI Yeast Anticancer Drug Screen. Data for the sgs1 mgt1 strain (AID 161).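 Further: 0% = growth of cultures given vehicle only.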 The following applies: S. cerevisiae sgs1 mgt1 strain, at 50.0 µM, stronger effect = higher value. A digest of the protocol: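 Compounds are added to genetically altered yeast, and growth is compared with cultures given vehicle alone to give percent inhibition.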
Assay [4] is described as follows: NCI Yeast Anticancer Drug Screen. Data for the cln2 rad14 strain (AID 165).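 Further: 0% = growth equal to vehicle treated cultures.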 The following applies: S. cerevisiae cln2 rad14 strain, at 50.0 µM, stronger effect = higher value. A digest of the protocol: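 Yeast strain cln2 rad14, bearing defects in cell cycle control and DNA repair, serves as the test system; values reflect growth inhibition compared with vehicle.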
Assay [5] is described as follows: NCI Yeast Anticancer Drug Screen. Data for the bub3 strain (AID 167). The conditions noted are these: S. cerevisiae bub3 mutant strain, at 50.0 µM, stronger effect = higher value. Summed up: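 Screening used yeast with an engineered genetic alteration affecting cell cycle control. Compound-exposed cultures were compared with vehicle cultures, and reduced growth was taken as inhibition.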

Assay [6] is described as follows: NCI Yeast Anticancer Drug Screen. Data for the mlh1 rad18 strain (AID 175). The following applies: S. cerevisiae mlh1 rad18 strain growth inhibition; at 50.0 µM; stronger effect = higher value. Summed up: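 Steps: expose repair-defective yeast to compound; measure growth; express inhibition against vehicle-treated controls.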

The panel holds about 79,000 compounds, 15% with a hit somewhere; the sample as a whole holds those more often. A number with no mark means an inactive call. Calls of active or inactive are those of the source. No stated cut-off is given here; in the data, active means growth inhibition above about 70%; inactive means the rest.

Turning to `CCOC(CN/C(=C/c1ccc2ccccc2[n+]1C)SC)OCC`, the growth inhibition in assay [1] is -10.8%; in assay [2] it was 9.15%; in assay [3] it was -8.4%; in assay [4], -12.1%; in assay [5], -32.8%; in assay [6], -8.2%.

Take `O=C(CC(=O)Nc1ccccc1)N/N=C/c1cc(N=Nc2ccc(Br)cc2)ccc1O`: the growth inhibition is 16.4% in assay [1]; 24.9% in assay [2]; 53% in assay [3]; 4.65% in assay [4]; 0.2% in assay [5]; 29% in assay [6].

For the compound `O=C(NN(Cn1c(=S)sc2ccccc21)Cn1c(=S)sc2ccccc21)c1ccccc1O`, the growth inhibition in assay [1] was 86.7% (active); in assay [2], 74.2% (active); in assay [3], 89% (active); in assay [4], 57.6%; in assay [5], 69%; in assay [6] it was 76.2% (active).

As for `CCCCCCC1NC(=S)N(c2ccccc2)C1=O` (stereo unspecified), the growth inhibition is -12.1% in assay [1]; 0.5% in assay [2]; 48.5% in assay [3]; -5% in assay [4]; 21.2% in assay [5]; -6.2% in assay [6].

Regarding `Cc1nc(Nc2ccccc2Cl)sc1C(=O)CC(=O)C(N)=O`, the growth inhibition in assay [1] was 37.1%; in assay [2] it was 20.9%; in assay [3], 39.4%; in assay [4], 24.1%; in assay [5], 2.7%; in assay [6] it was 48.6%.

As for `CC(=O)Oc1cccc2cc3cc(C)cc(OC(C)=O)c3c(OC(C)=O)c12`, the growth inhibition in assay [1] is -7.15%; in assay [2], 3.8%; in assay [3], 2.95%; in assay [4], -2.95%; in assay [5], 6.5%; in assay [6] it was 14.7%.

Take `c1ccc(COC2COC(OCc3ccccc3)C(OCc3ccccc3)C2OCc2ccccc2)cc1` (stereo unspecified): the growth inhibition in assay [1] was 1.05%; in assay [2] it was -3.45%; in assay [3], 3.4%; in assay [4], -36.4%; in assay [5], 12.4%; in assay [6], -3.3%.

`CC(C)(C)c1cc(-c2cc(C(C)(C)C)n(-c3ccccc3)n2)nn1-c1ccccc1`: the growth inhibition in assay [1] is -22.6%; in assay [2], -26.9%; in assay [3], -17.3%; in assay [4], 16%; in assay [5], -31.4%; in assay [6], -27.2%.

Turning to `CCCCCCOC(=O)NC1c2ccccc2Oc2ccccc21`, the growth inhibition in assay [1] is -0.35%; in assay [2], 7.15%; in assay [3] it was 10.1%; in assay [4], -7.2%; in assay [5], 7.45%; in assay [6], 3.15%.

With `COc1ccc(C(=O)C[n+]2cc(Br)cc3ccccc32)cc1`, the growth inhibition in assay [1] is -3.1%; in assay [2], 11.8%; in assay [3], 1.5%; in assay [4], 22.9%; in assay [5] it was -3.05%; in assay [6], 54.5%.

On to `CCc1ccccc1NC(=O)C(=O)C(C#N)c1ccccc1Cl` (stereo unspecified), for which the growth inhibition is -7.2% in assay [1]; -30.6% in assay [2]; -17.6% in assay [3]; 3.55% in assay [4]; 6.3% in assay [5]; -9.45% in assay [6].

On to `O=C1CS(=O)(=O)CN1c1ccc(Cl)c(Cl)c1`, for which the growth inhibition in assay [1] was -17.4%; in assay [2], -3.35%; in assay [3] it was -7.65%; in assay [4], 6%; in assay [5], 7%; in assay [6] it was 3.6%.

Consider `CCC(=O)OCC(OC(=O)CC)C(OC(=O)CC)C(OC(=O)CC)C(COC(=O)CC)OC(=O)CC` (stereo unspecified), for which the growth inhibition in assay [1] was -0.5%; in assay [2] it was 6.95%; in assay [3], -16.6%; in assay [4] it was -31.6%; in assay [5] it was 1.35%; in assay [6], -3.75%.

As for `CCN(CC)CC1(C)NN=C2C(n3cccc3)=CC=CN21` (stereo unspecified), the growth inhibition in assay [1] is -3.7%; in assay [2], 11.7%; in assay [3] it was -3.4%; in assay [4], -20.6%; in assay [5], -4.2%; in assay [6], -4.9%.

In the case of `O=CNC(Cc1ccccc1)c1ccc(OCc2ccccc2)cc1` (stereo unspecified), the growth inhibition in assay [1] was 0.75%; in assay [2], 5%; in assay [3], 1.55%; in assay [4], 31.1%; in assay [5], 31.6%; in assay [6] it was 16.9%.

Take `C=C(C)C1CCC2(CO)C(O)CC3(C)C(CCC4C5(C)CCC(O)C(C)(C)C5CCC43C)C12` (stereo unspecified): the growth inhibition in assay [1] is 14.5%; in assay [2] it was 7.45%; in assay [3], -8.75%; in assay [4], 2.95%; in assay [5], 15.6%; in assay [6], -6.6%.

For `Cc1ccc(NC(=O)Oc2ccc(C#N)cc2)cc1Cl`, the growth inhibition in assay [1] is 9.45%; in assay [2] it was 5.85%; in assay [3], 21.1%; in assay [4] it was 17.8%; in assay [5], 29.8%; in assay [6] it was 27.1%.

In the case of `O=C(CSc1nnc(-c2ccccc2NC(=O)C(F)(F)F)c(=O)[nH]1)NC(=O)Nc1ccccc1`, the growth inhibition is 31.7% in assay [1]; -28.8% in assay [2]; 11.7% in assay [3]; 16.3% in assay [4]; -8.35% in assay [5]; 23.9% in assay [6].

As for `COc1c(O)c2c3c(cc(C)cc3c1C(C)C)OC2`, the growth inhibition in assay [1] is 93.3% (active); in assay [2], 94.5% (active); in assay [3], 94.3% (active); in assay [4] it was 93.1% (active); in assay [5], 93.4% (active); in assay [6], 93.1% (active).

For the compound `OC1CSc2ccccc2-n2cccc21` (stereo unspecified), the growth inhibition is 25.8% in assay [1]; 6.4% in assay [2]; 21.8% in assay [3]; 32.9% in assay [4]; 6.75% in assay [5]; 16.4% in assay [6].

On to `CC(C)=NC(C(=O)O)C(C)(C)S` (stereo unspecified), for which the growth inhibition was -17.6% in assay [1]; -15.2% in assay [2]; -18.1% in assay [3]; -12.3% in assay [4]; -62% in assay [5]; -17.1% in assay [6].
